In the library only some 0.81% were active in any assay of this set; here they are far more common.
LRH-1 inv ag: LRH-1 (NR5A2) inverse agonists, primary screen, cell-based, luminescence, HEK293T, StAR-luciferase reporter; Nuclear receptor subfamily 5 group A member 2 (Homo sapiens), O00482; LRH-1 transfected, 24 h; inhibition, % at 3.6 µM; 360,000 compounds, 0.13% hits; AID 602396, 2012;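 active means inhibition above the mean inhibition of all tested compounds plus 3 SD, cut at about 73% in these data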;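 further: 0% = DMSO wells and 100% = reporter-only cells lacking LRH-1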
SRC1 inh: SRC1 coactivator transcriptional activity inhibitors, primary screen, cell-based, luminescence; Nuclear receptor coactivator 1 (Homo sapiens), Q15788; HEK293 GAL4-SRC1 luciferase reporter; inhibition, % at 3.6 µM; 360,000 compounds, 0.12% hits; AID 588354, 2011;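 active means inhibition above the campaign mean plus 3 SD, with each screening campaign given its own cutoff, cut at about 60% in these data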;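 further: 0% = DMSO treated cells and 100% = gossypol at 36 µM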
SRC3 inh: SRC3 coactivator transcriptional activity inhibitors, primary screen, cell-based, luminescence. Nuclear receptor coactivator 3 (Homo sapiens), Q9Y6Q9. HEK293 GAL4-SRC3 luciferase reporter. inhibition, % at 3.6 µM. 360,000 compounds, 0.17% hits;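 active means inhibition above a per-campaign cutoff, the mean of all compounds plus 3 SD, cut at about 60% in these data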;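 further: 0% = DMSO-treated cells and 100% = gossypol-treated cells at 36 µM; higher means less SRC3-driven luciferase light from the GAL4 reporter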
COUP-TFII inh: NR2F2 transcriptional activity inhibitors, primary screen, cell-based, luciferase reporter, HEK293T, luminescence. COUP transcription factor 2 (Homo sapiens), P24468. HEK293T NGFI-A luciferase reporter. inhibition, % at 8.6 µM. 370,000 compounds, 0.7% hits. AID 686940, 2013;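 active means inhibition above a per-plate cutoff, mean inhibition of test wells between control levels plus 3 SD, cut at about 38% in these data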;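 further: cells cotransfected with COUP-TFII expression vector driving the NGFI-A reporter; 0% = median of COUP-TF2 test wells and 100% = reporter-only cells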
Target sequence (P24468 whole entry, looked up): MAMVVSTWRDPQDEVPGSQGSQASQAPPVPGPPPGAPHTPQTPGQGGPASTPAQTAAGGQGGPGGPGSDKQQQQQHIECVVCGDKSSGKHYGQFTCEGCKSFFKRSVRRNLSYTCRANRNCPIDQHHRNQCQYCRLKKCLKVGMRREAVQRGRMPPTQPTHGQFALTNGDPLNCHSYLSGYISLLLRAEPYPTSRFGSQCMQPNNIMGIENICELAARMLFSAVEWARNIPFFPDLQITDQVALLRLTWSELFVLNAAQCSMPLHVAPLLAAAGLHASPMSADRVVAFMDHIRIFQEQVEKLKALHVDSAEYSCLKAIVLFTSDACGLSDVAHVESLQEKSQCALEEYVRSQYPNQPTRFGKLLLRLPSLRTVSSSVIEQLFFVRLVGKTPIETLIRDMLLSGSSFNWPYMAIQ
NCOA2 inhibitor: inhibition of GAL4-SRC2 driven luciferase reporter, primary screen, SRC2 inhibitor project, cell-based, luminescence; Nuclear receptor coactivator 2 (Homo sapiens), Q15596; HEK293 GAL4-SRC2 luciferase reporter; inhibition, % at 9 µM; 370,000 compounds, 0.17% hits; AID 651957, 2012;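 active means inhibition above the mean inhibition of all tested compounds plus 3 SD, set per campaign, cut at about 52% in these data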;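 further: 0% = DMSO treated cells and 100% = cells given Gossypol at 36 µM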
Gal4-VP16 ctr: Gal4-VP16 luciferase reporter inhibitors, counter-screen for COUP-TFII antagonist project, cell-based, luminescence, HEK293; inhibition, % at 8.5 µM; shares compounds with COUP-TFII inh; 2,500 compounds, 25% hits; in the data active means inhibition above about 13%
NR2F2 inh conf: NR2F2 transcriptional activity inhibitors, confirmation, cell-based, luciferase reporter, HEK293, triplicate; shares compounds with COUP-TFII inh; HEK293 NGFI-A luciferase reporter, luminescence; inhibition, % at 8.5 µM; 2,500 compounds, 45% hits; AID 687008, 2013;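 active means mean inhibition over three repeats above a set limit taken from the earlier primary screen, cut at about 38% in these data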;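 further: 100% = cells given the luciferase reporter alone without the COUP-TF2 vector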
Active calls of the source: *; . = no result given; ! = not active in a repeat.

SMILES | LRH-1 inv ag | SRC1 inh | SRC3 inh | COUP-TFII inh | NCOA2 inhibitor | Gal4-VP16 ctr | NR2F2 inh conf
C[C@@]12C[C@@H]3C(=O)N(Cc4ccccc4)CC(=O)N3[C@@H]1N(S(=O)(=O)c1ccccc1)c1ccccc12 | . | . | . | -2 | 22 | . | .
C=C1CC2(OC1=O)c1ccccc1CCc1ccccc12 | 25 | -61 | 20 | 39* | 46 | 17* | 29
O=C(/C=C/c1cccnc1)/C=C/c1cccnc1 | 37 | -51 | -12 | 59* | 52* | 38* | 20
COC1=C[C@H](C(=O)NC2CCN(Cc3ccccc3)CC2)C(C)C(c2ccccc2)CC1=O (some centres undefined) | . | . | . | 1 | 9 | . | .
Cc1cccc(-n2ncc3c2CCCC3NC(=O)Cc2c(C)noc2C)c1C (centres undefined) | 28 | 1 | -11 | 42* | 16 | -1 | 36
CCCCN(C)C(=O)C1CCN(S(=O)(=O)c2ccc3[nH]c(=O)oc3c2)CC1 | . | . | . | 14 | -10 | . | .
COc1cc(OC)cc(C(=O)O/N=C(\N)c2ccccn2)c1 | -74 | -77 | -73 | -48 | -64 | . | .
COc1ccc(NC(=O)CSc2ncccc2C(=O)OC(C)C)cc1OC | 10 | 2 | -3 | 58* | 23 | -3 | 28
Cc1c(C(=O)N/N=C/c2ccccc2Cl)[nH][nH]c1=O | . | . | . | -47 | -31 | . | .
COc1ccc(CNC(=O)c2cccc(S(=O)(=O)N3CCCCC3)c2)cc1OC | 29 | 25 | 6 | 64* | 13 | 3 | 45*
Cc1c(CCC(=O)NCCCC(=O)O)c(=O)oc2cc3oc4c(c3cc12)CCCC4 | 9 | 13 | 2 | 49* | 63* | 35* | 34
Cc1c(/C(O)=C2\C(=O)C(=O)N(CCN(C)C)C2c2ccco2)cnn1-c1ccccc1 (centres undefined) | -3 | 11 | 10 | 25 | 0 | . | .
COC(=O)c1cc2c(c3c4cc(F)ccc4n(S(=O)(=O)c4ccc(OC)cc4)c13)C(=O)N(Cc1ccccc1OC)C2 | . | . | . | -6 | -15 | . | .
CCOC(=O)c1cc2sccc2n1CC(=O)OC(C)C | 28 | 0 | 11 | 3 | 1 | . | .
Cc1ccc(NC(=O)Cc2n[nH]c(=O)c3ccccc23)cc1S(=O)(=O)N1CCCCCC1 | -6 | -3 | -7 | 38* | 23 | -2 | 17
COc1ccc(C(=O)Nc2ccc3nc(N4CCOCC4)sc3c2)cc1OC | 9 | -26 | 5 | 10 | -5 | . | .
COC[C@H]1CCCN1c1ccc2c(c1)O[C@@H]1CCN(C1)S2(=O)=O | . | . | . | -6 | 0 | . | .
Cc1cc(C)nc(/N=C(\N)Nc2ccc(CC(=O)OC(C)C)cc2)n1 | 30 | 31 | 19 | 51* | 5 | 1 | 18
CCN1CCN(S(=O)(=O)c2cc(OCC(=O)NC3CCCCC3)c(C)cc2Cl)CC1 | 27 | 33 | 30 | 46* | 6 | 9 | 37
CN(Cc1ccccc1)C(=O)c1cccc(NC(=O)Cc2ccc(NC(=O)C3CCCN(C(=O)CCc4ccccc4)C3)cc2)c1 (centres undefined) | -7 | -1 | -9 | 11 | -5 | . | .
Cc1ccc(C(=O)O/N=C(\N)c2ccccn2)c(Cl)c1 | 50 | 36 | 57 | 78* | 77* | 20* | 47*
Cc1onc(-c2ccccc2)c1C(=O)NC(=S)NNC(=O)c1ccc(O)cc1O | 89* | 64* | 73* | 50* | 23 | 15* | 54*
COc1cc(NC(=O)c2cnc(N)o2)cc(C(=O)Nc2cccc(C(F)(F)F)c2)c1 | 14 | 8 | 5 | 66*! | 13 | -21 | 22
O=C1CCCN1c1ccc(S(=O)(=O)NCCOc2ccccc2)cc1 | 9 | 15 | 13 | -3 | 26 | . | .
COc1ccc(OCC(=O)Nc2ccc(N3CCN(C(=O)c4ccco4)CC3)cc2)cc1 | -2 | 0 | 6 | 5 | 0 | . | .
COc1ccc(NC(=O)c2cc([N+](=O)[O-])ccc2O)cc1 | 20 | 51 | 53 | 69* | 76* | 39* | 61*
COc1ccc(C2CCC3(CCC(=O)N3CCOC(=O)NCc3ccc(Cl)cc3)CC2)cc1 (centres undefined) | . | . | . | 40* | 23 | 2 | 16
CCN(c1ccc(OC)cc1)c1ncnc2nc[nH]c12 | 22 | 66* | 49 | 38* | 49 | 3 | 17
